Measurements from article PMC5515408, “Sequence-specific DNA binding by MYC/MAX to low-affinity non-E-box motifs”.
In all, about 5,000 sequences were measured (“log2 normalized fluorescence”: median about 0.089, highest 2% from about 0.81 on). The full list was thinned out, with the highest values kept by preference.

Target: MYC (p64);MAX (p21), in MYC:MAX (human;human, UniProt P01106-1;P61244-2 1-439;1-151, |)
Experiment: protein-binding microarray (anti-MAX antibody); PBM: 15 mM Tris-HCl pH 7.5, 100 mM KCl, 0.075% NP40, 7.5 mM beta-mercaptoethanol, 375 ng/ul BSA, 8 ng/ul poly(dA-dT):(dA-dT), 550 ng complex, 60 min, room tempe; high values mean tight binding
Conditions: protein: recombinant;recombinant; tags: 6xHis;6xHis; copies: 1;1; label: 3' end of printed strand (linker) attached to glass slide; dsDNA, one strand shown
Summary of the method: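 A custom Agilent glass array held ~5000 unique 12-nt sequences in triplicate spots, made double-stranded by primer extension. His-tagged human MYC:MAX or MAX:MAX dimers (550 ng, produced in E. coli) were applied for 60 min at room temperature in Tris-KCl buffer, pH 7.5, with NP40, BSA and poly(dA-dT) competitor. Anti-MAX and secondary antibodies detected bound protein, with scanning at 543 nm, and binding is given as log2 normalized fluorescence.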

Sequence of MYC (p64);MAX (p21), in MYC:MAX (P01106 16-454, chain 1 of 2): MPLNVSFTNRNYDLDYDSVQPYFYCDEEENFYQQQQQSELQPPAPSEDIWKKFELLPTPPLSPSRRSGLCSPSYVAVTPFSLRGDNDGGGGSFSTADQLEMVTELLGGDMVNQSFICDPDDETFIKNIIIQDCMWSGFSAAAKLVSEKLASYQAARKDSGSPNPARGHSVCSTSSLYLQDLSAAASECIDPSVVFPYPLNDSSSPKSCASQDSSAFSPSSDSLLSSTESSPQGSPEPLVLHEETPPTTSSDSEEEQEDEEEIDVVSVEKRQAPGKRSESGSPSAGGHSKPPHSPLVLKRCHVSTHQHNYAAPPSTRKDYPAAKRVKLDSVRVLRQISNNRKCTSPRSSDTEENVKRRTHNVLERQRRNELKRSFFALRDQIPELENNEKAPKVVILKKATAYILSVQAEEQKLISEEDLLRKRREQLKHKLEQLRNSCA
Sequence of MYC (p64);MAX (p21), in MYC:MAX (P61244 other isoform, or with tags, fused parts or gaps |, chain 2 of 2): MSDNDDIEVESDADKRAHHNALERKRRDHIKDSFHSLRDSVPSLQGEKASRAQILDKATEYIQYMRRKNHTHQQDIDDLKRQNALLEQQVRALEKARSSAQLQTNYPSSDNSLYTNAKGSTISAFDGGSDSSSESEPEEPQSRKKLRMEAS

Row | Sequence | binding signal
1 | CCGGCTGACACGTGGTATTAATAGCTAAGATTACTATATCGACG | 0.825 log2 normalized fluorescence
2 | CCGGCTAATACGTGGTATTAATAGCTAAGATTACTATATCGACG | 0.38 log2 normalized fluorescence
3 | CCGGCAGACACGCGATATTAATAGCTAAGATTACTATATCGACG | 0.437 log2 normalized fluorescence
4 | CCGGCTGATACTTGGTTTTAATAGCTAAGATTACTATATCGACG | 0.0375 log2 normalized fluorescence
5 | CCGGCTGACCTATGGTATTAATAGCTAAGATTACTATATCGACG | 0.108 log2 normalized fluorescence
6 | CCGGCTTACACGTGGTGTTAATAGCTAAGATTACTATATCGACG | 0.827 log2 normalized fluorescence
7 | CCGGCTGAGGTGACGTATTAATAGCTAAGATTACTATATCGACG | 0.0346 log2 normalized fluorescence
8 | CCGGCCGCCACGTGGTATTAATAGCTAAGATTACTATATCGACG | 0.88 log2 normalized fluorescence
9 | CCGGCTGAACACACGTATTAATAGCTAAGATTACTATATCGACG | 0.419 log2 normalized fluorescence
10 | CCGGCAGACATGGGGTATTAATAGCTAAGATTACTATATCGACG | 0.458 log2 normalized fluorescence
11 | CCGGCTGGGTCGTGGTATTAATAGCTAAGATTACTATATCGACG | 0.0754 log2 normalized fluorescence
12 | CCGGCTCTCACGTGGTATTAATAGCTAAGATTACTATATCGACG | 0.891 log2 normalized fluorescence
13 | CCGGCTGACACGTGCTGTTAATAGCTAAGATTACTATATCGACG | 0.743 log2 normalized fluorescence
14 | CCGGCTGAGCCATCGTATTAATAGCTAAGATTACTATATCGACG | 0.0938 log2 normalized fluorescence
15 | CCGGCTGACGAGATGTATTAATAGCTAAGATTACTATATCGACG | 0.0764 log2 normalized fluorescence
16 | CCGGCTGACACGTGATCTTAATAGCTAAGATTACTATATCGACG | 0.744 log2 normalized fluorescence
17 | CCGGCATTCACGTGGTATTAATAGCTAAGATTACTATATCGACG | 0.958 log2 normalized fluorescence
18 | CCGGCTGACTAGTAGTATTAATAGCTAAGATTACTATATCGACG | -0.00827 log2 normalized fluorescence
19 | CCGGCTGCCACGTGATATTAATAGCTAAGATTACTATATCGACG | 0.881 log2 normalized fluorescence

Row | Sequence | binding signal
20 | CCGGCTGACTCCAAGTATTAATAGCTAAGATTACTATATCGACG | 0.0835 log2 normalized fluorescence
21 | CCGGCTTAGACGTGGTATTAATAGCTAAGATTACTATATCGACG | 0.235 log2 normalized fluorescence
22 | CCGGCTGATATGACGTATTAATAGCTAAGATTACTATATCGACG | 0.0181 log2 normalized fluorescence
23 | CCGGCTGACCGTAAGTATTAATAGCTAAGATTACTATATCGACG | 0.214 log2 normalized fluorescence
24 | CCGGCTGATCCCGCGTATTAATAGCTAAGATTACTATATCGACG | 0.218 log2 normalized fluorescence
25 | CCGGCTGACTTCAGGTATTAATAGCTAAGATTACTATATCGACG | 0.148 log2 normalized fluorescence
26 | CCGGCTTACACGTGGTTTTAATAGCTAAGATTACTATATCGACG | 0.721 log2 normalized fluorescence
27 | CCGGCAGACTCGTTGTATTAATAGCTAAGATTACTATATCGACG | 0.374 log2 normalized fluorescence
28 | CCGGCTTTCACATGGTATTAATAGCTAAGATTACTATATCGACG | 0.504 log2 normalized fluorescence
29 | CCGGCTGCCACGTCGTATTAATAGCTAAGATTACTATATCGACG | 0.37 log2 normalized fluorescence
30 | CCGGCTGACGTGTGGTATTAATAGCTAAGATTACTATATCGACG | 0.252 log2 normalized fluorescence
31 | CCGGCTGACACGTGTGATTAATAGCTAAGATTACTATATCGACG | 0.872 log2 normalized fluorescence
32 | CCGGCTGACTCGTGCTGTTAATAGCTAAGATTACTATATCGACG | 0.41 log2 normalized fluorescence
33 | CCGGCCGTCACGTGGTTTTAATAGCTAAGATTACTATATCGACG | 0.74 log2 normalized fluorescence
34 | CCGGCTGAGGACCGGTATTAATAGCTAAGATTACTATATCGACG | -0.014 log2 normalized fluorescence
35 | CCGGCTGAAGGCCCGTATTAATAGCTAAGATTACTATATCGACG | 0.0982 log2 normalized fluorescence
36 | CCGGCTGATGTTAGGTATTAATAGCTAAGATTACTATATCGACG | 0.122 log2 normalized fluorescence
37 | CCGGCTGAGAACACGTATTAATAGCTAAGATTACTATATCGACG | 0.318 log2 normalized fluorescence
38 | CCGGCGGACACGAGGTATTAATAGCTAAGATTACTATATCGACG | 0.562 log2 normalized fluorescence
